In PubChem BioAssay (NCATS):
Results filed as inconclusive are left out. Entries that show only a call come without a potency. The source made the active and inactive calls. Calls come from the whole dose curve; as a rule, active = well fitted cell-killing curve with a large enough effect; inconclusive = small, poorly fitted or top-dose-only effect; inactive = no such curve, though single readings can be large or run the other way.
Potency is the fitted concentration of half-maximal effect.

Assay: qHTS of pediatric cancer cell lines to identify multiple opportunities for drug repurposing: Primary screen for Saos-2 cells (AID 1347097); note: nearly all actives have a fitted effect of over 40% in size
Settings: Saos-2 viability, CellTiter-Glo ATP luminescence, 48 h; series mostly up to 46 µM
Excerpt: Drug repurposing or repositioning has been offered as a strategy for drug development in oncology programs. This approach has special potential for childhood cancers and other rare or orphan diseases, where the expected return on new drug development has been a disincentive to pharmaceuticals. […] In this project we exploit the poly-pharmacology of drugs to discover new indications via phenotypic screening of a panel of 19 well-characterized cell lines derived from solid tumors seen in children and adolescents. The goal is to identify approved drugs with previously unrecognized anticancer properties that has the potential to reveal new mechanisms and biological processes involved in carcinogenesis or drug resistance. We employed a titration-based paradigm (quantitative high-throughput screening or qHTS), where all compounds were tested at multiple concentrations for their effect on cell viability. Concentration-response curves (CRCs) were derived directly from the primary screen, and both potency and efficacy values were used to identify compounds with robust bioactivity profiles. We screened the NIH Chemical Genomics Center (NCGC) Pharmaceutical Collection (NPC) and Mechanism Interrogation Plate (MIPE) small molecule collections of approved and investigational compounds against these cell lines; and measured metabolically active cells after 48 hours of compound treatment as a proxy for cell viability. […] Assay Submitter: Nathalia J. Martinez, National Center for Advancing Translational Sciences, National Institutes of Health, Rockville, MD, USA; email: natalia.martinez@nih.gov Shen, M et al. Quantitative high-throughput phenotypic screening of pediatric cancer cell lines identifies multiple opportunities for drug repurposing. Oncotarget 2017 Dec 19;9(4):4758-4772. PMID 29435139.
The cells were obtained from University of North Carolina (UNC), Pediatric Preclinical Testing Program (PPT), and Coriell Institute (CI). qHTS cell viability assay: Cells were assayed in growth media at a density of 500-1,000 cells/well. Five microliters of cells were dispensed into 1,536-well, white, solid-bottom, TC-treated plates (Greiner Bio One) using a multidrop dispenser and incubated at 37 degrees C, 5% CO2, under a humidified atmosphere for 5 hours. Twenty-three nanoliters of compounds and controls (neutral control DMSO or positive control bortezomib at final concentration of 2.3 µM) were subsequently transferred by Kalypsys pintool. For primary screens, the MIPE collection was tested at 11-point dilutions (final concentrations range from 0.78 nM to 46 µM) and the NPC collection at 8-point dilutions (final concentrations range from 0.59 nM to 46 µM). Compounds tested in follow-up screens were assayed at 11-point dilutions. Cells were incubated for 48 hours, followed by addition of 3 µL of CellTiter-Glo (Promega). After a 15 min incubation at room temperature, samples were analyzed for luminescence intensity using a ViewLux High-throughput CCD imager equipped with clear filters.
For CC(=O)Nc1ncc([N+](=O)[O-])s1, the Potency was “inactive”.
With CN1CCC(OC(c2ccccc2)c2ccccc2)CC1 the Potency was “inactive”.
In the case of CCCCCCCCCCCCCCCC(=O)O, the Potency is reported as “inactive”.
In the case of CCN1CCCC(OC(=O)C(c2ccccc2)c2ccccc2)C1 (stereo not given), the Potency is reported as “inactive”.
In the case of CCN(CC)CCOC(=O)C1(c2ccccc2)CCCC1, the Potency is reported as “inactive”.
For CCN(CC)CCOc1ccccc1C(=O)CCc1ccccc1, the Potency was “inactive”.
For CN1CCc2cccc3c2[C@H]1Cc1ccc(O)c(O)c1-3, the Potency was 21.1 µM (active).
With CC(C)(C)NC[C@H](O)COc1cccc2c1CCCC2=O the Potency was “inactive”.
In the case of CC(=O)Nc1ccc(S(=O)(=O)Nc2ccc([N+](=O)[O-])cc2)cc1, the Potency is reported as “inactive”.
For O=[N+]([O-])c1ccc(/C=N\O)o1, the Potency was “inactive”.
In the case of Cl/C(=C\n1cncn1)c1ccc(Cl)cc1Cl, the Potency is reported as “inactive”.
For NC(=O)C1(N2CCCCC2)CCN(CCCC(=O)c2ccc(F)cc2)CC1, the Potency was “inactive”.
For CN(C)CCC[C@@]1(c2ccc(F)cc2)OCc2cc(C#N)ccc21, the Potency was “inactive”.
In the case of CCC(Cc1c(I)cc(I)c(N)c1I)C(=O)O (stereo not given), the Potency is reported as “inactive”.
For CC(C)(C)NCC(O)COc1cccc2c1C[C@H](O)[C@H](O)C2 (stereo not given in full), the Potency was “inactive”.
For O=S(=O)(O)c1ccc(O)cc1, the Potency was “inactive”.
With O=C(CN1CCN(Cc2ccc3c(c2)OCO3)CC1)N1c2ccccc2Sc2ccccc21 the Potency was “inactive”.
With CC(C)NCC(O)c1ccc2ccccc2c1 (stereo not given) the Potency was “inactive”.
For CC(=O)O[C@]1(C(C)=O)CC[C@H]2[C@@H]3C=C(Cl)C4=CC(=O)CC[C@]4(C)[C@H]3CC[C@@]21C, the Potency was “inactive”.
For Cc1ccc(-c2ncc(Cl)cc2-c2ccc(S(C)(=O)=O)cc2)cn1, the Potency was “inactive”.
With O=C(O)P(=O)(O)O the Potency was “inactive”.
With CN1CCN(c2c(F)cc3c(=O)c(C(=O)O)cn4c3c2SCC4)CC1 the Potency was “inactive”.
For O=C(O)CCC(=O)Nc1ccc(S(=O)(=O)Nc2nccs2)cc1, the Potency was “inactive”.
In the case of O=C(Oc1cccc2cccnc12)c1ccccc1, the Potency is reported as 15 µM (active).
With Cc1cc(NS(=O)(=O)c2ccc(N)cc2)nc(C)n1 the Potency was “inactive”.
For CCOc1ccc(NC(C)=O)cc1, the Potency was “inactive”.
With COc1ccc(S(=O)(=O)N2c3ccc(Cl)cc3[C@@](O)(c3ccccc3Cl)[C@H]2C(=O)N2CCC[C@@H]2C(N)=O)cc1OC the Potency was “inactive”.
For CCOc1ccccc1OCCN[C@H](C)Cc1ccc(OC)c(S(N)(=O)=O)c1, the Potency was “inactive”.
In the case of Nc1nc(N)c(-c2ccccc2)s1, the Potency is reported as “inactive”.
For CC(C)Cc1ccc(CC(=O)O)cc1, the Potency was “inactive”.
With Cc1cc2c(OCC(CNC(C)(C)C)OC(=O)c3ccccc3)cccc2[nH]1 (stereo not given) the Potency was “inactive”.
With COc1cc(NS(=O)(=O)c2ccc(N)cc2)ncn1 the Potency was “inactive”.
For Cc1cccc(C)c1NC(=O)c1ccccc1C(=O)O, the Potency was “inactive”.
In the case of Nc1nc(-c2ccccc2)c(Br)c(=O)[nH]1, the Potency is reported as “inactive”.
In the case of Oc1ccc(Cl)cc1Cc1cc(Cl)ccc1O, the Potency is reported as 8.41 µM (active).
In the case of CN1CCN(C2=Nc3ccccc3Sc3ccc(Cl)cc32)CC1, the Potency is reported as “inactive”.
With OCCOCCN1CCN(C2=Nc3ccccc3Sc3ccccc32)CC1 the Potency was “inactive”.
With O=C1c2cccc3c2[C@H](CCC3)CN1[C@@H]1CN2CCC1CC2 the Potency was “inactive”.
With C=C1c2cccc(O)c2C(O)=C2C(=O)[C@]3(O)C(O)=C(C(N)=O)C(=O)[C@@H](N(C)C)[C@@H]3[C@@H](O)[C@H]12 the Potency was “inactive”.
For CC[C@H](c1ccc(O)cc1)[C@@H](CC)c1ccc(O)cc1, the Potency was 23.7 µM (active).
